# Laboratory results reported in PubChem BioAssay (EPA / NIEHS).
# Several values for one entry are separate records, joined by “and”; a condition that tells them apart may be missing. Equal values may be shown once. Records with an inconclusive call do not appear. Activity calls are given as the source filed them. Rule for the calls, unless noted: active = hit-call score of the fitted dose curve at least 0.9, where 1 is the maximum; inconclusive = response in the unintended direction; inactive = score below 0.9.
# System: not listed separately
# Assay: STM_H9_OrnCyssISnorm_ratio: Stemina devTOX quickPredict H9 human embryonic stem cell (hESC)-based Assay for Ornithine (ORN):Cystine (CYSS) Ratio (AID 2283714)
# How it was run: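 H9 hESC, 72h, q24h re-dose; last-day media → acetonitrile deproteinization → UPLC-HRMS. ORN:CYSS ratio from isotope-normalized EIC areas, vs 0.1% DMSO; MTX references on each plate.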
Structure (SMILES),AC50,outcome
Nc1ccc(N)c(Cl)c1,13.5 µM (active),
O=C1CCCCCCCCCCC(=O)OCCO1,,inactive
CN(C)c1ccc(N=Nc2ccccc2C(=O)O)cc1,37.5 µM (active),
CCOC(=O)c1ccccc1C(=C1C=C(Br)C(=O)C(Br)=C1)c1cc(Br)c(O)c(Br)c1,3.9 µM (active),

# Read-out: not listed separately
# Assay: CEETOX_H295R_MTT_cell_viability: Viability Assessment in the CeeTox HT-H295R MTT Assay (AID 2283718; active = hit-call score of the fitted dose curve at least 0.9, where 1 is the maximum; inactive = score below 0.9;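 for AC50: curve fitted both ways so AC50 may mark viability loss or gain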)
# How it was run: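 H295R cells prestimulated 48 h with 10 uM forskolin, then exposed 48 h to test chemical (0.1% DMSO final). Viability by MTT (0.5 mg/ml, 4 h, 37 C), absorbance 570/650 nm; percent change versus DMSO, bidirectional fit.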
Structure (SMILES),outcome,AC50
CCCCNc1ccc(NCCCC)c2c1C(=O)c1ccccc1C2=O,inactive,
CO[Si](CCC1CCC2OC2C1)(OC)OC (stereo not drawn),inactive,
O=C(C=Cc1ccccc1)OCc1ccccc1,inactive,
COCc1c(C(C)C)nc(C(C)C)c(/C=C/[C@@H](O)C[C@@H](O)CC(=O)O)c1-c1ccc(F)cc1,inactive,
COC(=O)c1c(C)cc(O)c(C)c1O,inactive,
CCOC(=O)Cc1cccc2ccccc12,inactive,
C#CC1(O)CC[C@H]2[C@@H]3CCC4=CCCC[C@@H]4[C@H]3CC[C@@]21C (stereo partly drawn),inactive,
Cc1ccc(C(C)c2ccc(C)c(C)c2)cc1C,inactive,
CCCCC/C=C\CCC=O,inactive,
C=COCCCC,inactive,
COc1ccc2nc(N)sc2c1,inactive,
O=C(Nc1ccccc1SSc1ccccc1NC(=O)c1ccccc1)c1ccccc1,inactive,
CN(C)c1ccc(C(=N)c2ccc(N(C)C)cc2)cc1,,0.0018 µM (active)
Oc1ccc(Cl)cc1Cc1cc(Cl)ccc1O,inactive,
CCCCCCCCCCCCCOP(=O)(O)O,inactive,
C1=CCCC1,inactive,
S=C(NC1CCCCC1)NC1CCCCC1,inactive,

# Biological target: Luciferin 4-monooxygenase (Photinus pyralis) (UniProt P08659)
# Sequence (P08659 whole entry, looked up): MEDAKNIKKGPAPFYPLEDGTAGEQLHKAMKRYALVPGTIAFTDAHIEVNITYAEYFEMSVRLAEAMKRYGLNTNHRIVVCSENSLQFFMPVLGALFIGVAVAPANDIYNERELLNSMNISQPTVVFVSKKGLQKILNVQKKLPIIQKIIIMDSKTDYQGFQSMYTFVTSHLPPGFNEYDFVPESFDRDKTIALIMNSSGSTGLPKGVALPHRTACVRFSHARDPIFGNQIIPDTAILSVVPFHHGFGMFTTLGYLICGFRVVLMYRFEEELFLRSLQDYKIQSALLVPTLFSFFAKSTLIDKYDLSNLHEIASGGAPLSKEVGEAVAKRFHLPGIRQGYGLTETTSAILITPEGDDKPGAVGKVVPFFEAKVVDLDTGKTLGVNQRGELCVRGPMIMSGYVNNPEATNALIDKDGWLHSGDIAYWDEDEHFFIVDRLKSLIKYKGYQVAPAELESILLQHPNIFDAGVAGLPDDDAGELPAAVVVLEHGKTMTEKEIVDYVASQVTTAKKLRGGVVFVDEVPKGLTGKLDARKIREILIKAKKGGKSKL
# Assay: CCTE_Simmons_QuantiLum_inhib_2: CCTE's Firefly Luciferase Inhibition Assay, Simmons Lab (AID 2283767);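 for AC50: potency for inhibitors that lower luciferase luminescence relative to DMSO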
# How it was run: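 First, 5 ng purified luciferase in phosphate buffer with BSA is dispensed per well. Next, test chemicals (5 nM to 87.5 uM final, 0.5% DMSO) are added and incubated 30 min at 37C in darkness. Finally, luciferin reagent is injected and luminescence read kinetically.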
Structure (SMILES),outcome,AC50
O=C(c1ccccc1)c1ccc(O)c(O)c1O,inactive,
C1=Cc2ccccc2C1,inactive,
CNC(=S)NN,inactive,
CCCCCCCC[N+](C)(CCCCCCCC)CCCCCCCC,,86 µM (active)
C1CN(SSN2CCOCC2)CCO1,inactive,
COC(=O)c1c(C)cc(O)c(C)c1O,inactive,
CCCCC/C=C\C/C=C\CCCCCCCC(=O)OC,inactive,
O=S1(=O)OC(c2ccc(O)cc2)(c2ccc(O)cc2)c2ccccc21,,36.6 µM (active) and 21.5 µM (active)
Cc1ccc(N/N=c2\c(=O)cc/c(=N/Nc3ccc(S(=O)(=O)O)cc3)c2=O)c(C)c1,,53.8 µM (active)
c1ccc2c(c1)ccc1cc3c(ccc4ccccc43)cc12,,0.105 µM (active)
O=S(=O)(O)c1ccccc1C=Cc1ccc(-c2ccc(C=Cc3ccccc3S(=O)(=O)O)cc2)cc1,inactive,
CN(C)c1ccc(C(=N)c2ccc(N(C)C)cc2)cc1,inactive,
CCN(CCC#N)c1ccc(N=Nc2c(Cl)cc([N+](=O)[O-])cc2Cl)cc1,,53.8 µM (active)
CCCCCCCCCCCCCOP(=O)(O)O,inactive,
CC(C)(C)c1ccc(N)cc1,inactive,
CC/C=C\C/C=C\C/C=C\CCCCCCCC(=O)O,inactive,
CC(C)(C)c1ccc(-c2ccc(C(C)(C)C)cc2)cc1,inactive,
